Compounds without any hit were thinned out: in the full panel of roughly 83,000, 20% have a hit.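 The endpoint reported here, percent growth, reads 100 for growth as untreated, 0 for no net growth and -100 for all cells dead.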 The source made the active and inactive calls. How the source made its calls: active means growth percent below 10; inactive means the rest.

In this test the test system is HL-60(TB) leukemia. Briefly: NCI-60 one-dose screen, 48 h (100 = growth as untreated, 0 = no growth, -100 = all killed). The note with it: 10 µM unless noted.
In the case of `COC(=O)[C@]12CC[C@@H](C)[C@H](C)[C@@H]1C1=CC[C@@H]3[C@@]4(C)C=C(O)C(=O)[C@@]5(C)COC(=C54)C[C@@]3(C)[C@]1(C)CC2`, the growth is -50% (active).

Take `CCCCCCCCCC[N+](C)(C)N`: the growth is 90.2% (inactive).

With `CCOC(=O)C1C(=O)C=C(c2ccccc2)CC1c1sc(N(C)Cc2ccccc2)nc1Cl` (centres undefined), the growth was 78.4% (inactive).

For the compound `CN1CCN(Cc2ccc(NC(=O)c3nc4ccc5[nH]ncc5c4c4c3CCCC4)cc2C(F)(F)F)CC1`, the growth is -57.4% (active).

On to `C=C1C(=O)O[C@H]2[C@H]1CC/C(COC(=O)c1cc3cc(OC)ccc3[nH]1)=C\CC[C@@]1(C)O[C@@H]21`, for which the growth is -34.5% (active).

Take `O=C(CN1CCCCCC1)Nc1nc2ccc(NCc3ccc(Cl)cc3)cc2s1`: the growth was 95.9% (inactive).

On to `COc1cc(Cl)c(C)cc1NC(=O)c1cc2ccccc2cc1O`, for which the growth is 9.27% (active).

Take `Cc1cc(C(=O)Nc2ncnc3nc[nH]c23)no1`: the growth was 91.1% (inactive).

Take `c1ccc(Cc2ccccc2)cc1`: the growth is 112% (inactive).

`CCCCNc1ccc2c3c1cccc3c(=O)n1c3ccccc3nc21`: the growth was 63.4% (inactive).

For the compound `COc1ccc2c(c1)O/C(=C\c1ncc([N+](=O)[O-])n1C)C2=O`, the growth was -3.86% (active).

For `CCOC(=O)C(C(C)=O)c1nc2sc3cc(Cl)ccc3n2c(=N)c1C#N` (centres undefined), the growth is 115% (inactive).

In the case of `COc1ccc(C2CC(=O)c3c(O)cc(OC4OC(COC5OC(C)C(O)C(O)C5O)C(O)C(O)C4O)cc3O2)cc1O` (centres undefined), the growth is 131% (inactive).

Turning to `NCCCc1nnc(CCC(=O)c2nc3ccccc3[nH]2)o1`, the growth is 92.3% (inactive).

(Values after PubChem BioAssay (NCI).)
